High-throughput results deposited in PubChem BioAssay by National Center for Advancing Translational Sciences (NCATS).
HT1080 IDH1KD tx = kills HT-1080 cells with IDH1 knockdown. HT-1080 IDH1 knockdown viability, ATP luminescence, 48 h. Potency, µM (series often up to 46.1 µM), hits mostly cytotoxic. 2% of 360,000 active. AID 686971
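Knockdown cells (IDH1KD HT-1080) received compounds 2 h after plating at 750 cells/well and were kept 48 h at 37 °C in 5% FBS RPMI. A CellTiter-Glo luminescence read gave % activity for curve fitting.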
IL1B secr inh = inhibitors of inflammasome signaling (IL-1 beta secretion). THP-1 LPS/ATP IL-1B secretion, AlphaLISA, 16 h; hits give low values. activity change, % at 57.5 µM. 4.7% of 360,000 active. AID 743279; in the data active = activity change below about -50%; inconclusive = mostly about -30% to -49%
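Secreted IL-1B measured by AlphaLISA bead assay after 16 h compound exposure of THP-1 cells; compounds (final up to 57.5 uM) added 1 h before LPS (250 ng/mL) and ATP (1.25 mM) stimulation; lower signal means less secretion.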
DT40 TDP1 no CPT = qHTS for Inhibitors of human tyrosyl-DNA phosphodiesterase 1 (TDP1): qHTS in cells in absence of CPT; DT40 Tdp1-/- hTDP1 cells, no CPT, ATP luminescence, 48 h; Potency, µM (top dose mostly 46.2 µM), actives largely listed as inhibitors; 15% of 420,000 active; note: nearly all actives have a fitted effect of over 55% in size
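Readout: luminescence from CellTiter-Glo after 30 min in the dark at RT. Cells: DT40 Tdp1-/- with stable hTDP1, 400/well. Exposure: compounds alone, ≥48 hr, 37 °C.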
HT1080NT lethal = kills 2HG-producing HT-1080-NT fibrosarcoma cells; AID 686970; 1.6% of 360,000 active; HT-1080-NT fibrosarcoma viability, CellTiter-Glo ATP luminescence, 48 h; Potency, µM (series often up to 46.1 µM), actives largely listed as cytotoxic;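 note: NT is the 2HG producing partner of a matched IDH1 knockdown line; nearly all actives have a fitted effect of over 55% in size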
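A 48-hour cytotoxicity screen used HT-1080-NT cells plated 2 hours before compound delivery. ATP-based CellTiter-Glo luminescence measured viability, normalized to DMSO and no-cell controls.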
uPA surface inh = blocks generation of uPA at the cell surface | cell surface uPA generation assay, qHTS | Potency, µM (series often up to 38.3 µM), most hits filed as inhibitors | 0.31% of 330,000 active | AID 540303; active = well fitted inhibition curve with a large enough effect; inconclusive = small, poorly fitted or top-dose-only effect; inactive = no such curve, though single readings can be large or run the other way; tested in mouse RAW 264.7 cells; note: nearly all actives have a fitted effect of over 55% in size
TDP1 cell CPT = growth inhibition of DT40 Tdp1-/-;hTDP1 cells with camptothecin (screen for TDP1 inhibitors). chicken DT40 Tdp1-/-;hTDP1 cells + 20 nM CPT, ATP luminescence, 48 h. Potency, µM (highest dose often 46.2 µM), actives largely listed as inhibitors. 12% of 420,000 active; note: nearly all actives have a fitted effect of over 55% in size
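Cell growth measured by CellTiter-Glo luminescence after a minimum 48 h, 37 C compound exposure with 20 nM CPT in Tdp1-knockout DT40 cells stably expressing hTDP1, seeded 400/well; qHTS titration format.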
Hits are given with their value; n = inactive; u = inconclusive; x = not tested or not shown; [ ] = remark or other dose. This is a sample that favours compounds with a hit; in the whole collection about 19% have one here. Unless noted, calls come from the whole dose curve; as a rule, active = well fitted curve in the direction sought with a large enough effect; inconclusive = small, poorly fitted or top-dose-only effect, or another doubt; inactive = no such curve, though single readings can be large; an effect the other way counts as inactive or inconclusive.

SMILES	HT1080 IDH1KD tx	IL1B secr inh	DT40 TDP1 no CPT	HT1080NT lethal	uPA surface inh	TDP1 cell CPT
CCC(=O)c1ccc(OC)c(OC)c1OCc1ccccc1	n	n	u	n	n	n
CC(NC(=O)CCn1ccc2cc(S(=O)(=O)N3CCCC3)ccc21)c1ccccc1 (configuration not stated)	n	n	n	n	n	n
CCc1nc2ccccc2n1CCC(C)C	n	n	16µM	n	n	26µM
O=C(Nc1c(F)cccc1F)c1cnc(N2CCN(c3ccccn3)CC2)c2ccccc12	n	u	23µM	n	n	23µM
CC(C)(C)c1sc(N)nc1-c1ccccc1	n	-102	n	u	n	n
COC(=O)c1ccc(C23CC4(C2)[C@H](CN(Cc2cccnc2)[C@@H]4c2ccccc2)C3c2ccccc2)cc1 (some centres not stated)	n	n	23µM	n	n	23µM
Cc1cc(/N=C/C=C2\N(C)c3ccccc3C2(C)C)n(CCC#N)n1	n[9.24 µM]	-90	4.6µM	u	u	5.8µM
O=C(NC1CCCCC1)C(CCc1ccccc1)N1CCc2ccccc2C1 (configuration not stated)	u	n	20.6µM	u	x	20.6µM
CN(C)CCNC(=O)Cc1ccc(NC(=O)N2CCCCc3ccccc32)cc1	x	x	n	x	x	n
CCOc1ccc(NC(=O)c2ccco2)cc1	n	n	n	n	u	n
Cc1nc2ccc(NS(=O)(=O)c3c(C)c(C)cc(C)c3C)cc2s1	23µM	n	21µM	u	n	u
O=C(NCCOc1ccccc1)C1Nc2ccc(C(F)(F)F)cc2C2c3ccccc3CC12 (configuration not stated)	u	-74.0	u	u	u	u
CCOc1ccc(CCNC(=O)c2ccc(C)c(NC3=NC4CS(=O)(=O)CC4S3)c2)cc1 (configuration not stated)	n	n	n	n	n	n
Cc1ccc(-n2nc(-c3ccccc3)cc2Nc2ccccc2N)cc1	n	n	n	n	n	n
Cc1cccc2nc(-c3cccnc3)c(Nc3ccccc3)n12	n	u	u	n	n	n
C[C@H](CO)N1C[C@H](C)[C@@H](CN(C)S(=O)(=O)c2cn(C)cn2)Oc2c(NC(=O)Nc3ccc(C(F)(F)F)cc3)cccc2C1=O	n	n	n	n	n	u
Cc1cc(C)c(S(=O)(=O)NCC(c2ccc(N(C)C)cc2)N2CCc3ccccc32)c(C)c1 (configuration not stated)	x	x	u	x	x	18.4µM
NNC(=S)Nc1c(F)cc(F)cc1Br	n	n	13µM	n	n	u
CCN(CC)C(=O)/C(=C\c1cccc([N+](=O)[O-])c1)NC(=O)c1ccco1	n	n	n	n	n	n
CC(=O)c1ccc(F)c(-c2cc(C)cc3c2OC(CNC(=O)c2csc(C)n2)C3)c1 (configuration not stated)	x	x	20.6µM	x	x	n[9.04 µM]
O=C(Cn1cnnn1)Nc1cccc(S(=O)(=O)N2CCCCC2)c1	n	n	n	n	n	n
N#Cc1c(SCc2ccccc2)sc(C(=O)c2ccccc2)c1N	n	n	n	u	n	n
Cc1[nH]c2c(ccc3cccnc32)c1C	n	x	n	n	n	n
CCC1CN(C(=O)NCc2ccc(C)cc2)c2cc(Cl)ccc2O1 (configuration not stated)	n	n	23.1µM	n	n	20.6µM
O=C1C(C=Nc2ccccc2)=C(O)c2ccccc21	n	n	n	n	n	n
SMILES	HT1080 IDH1KD tx	IL1B secr inh	DT40 TDP1 no CPT	HT1080NT lethal	uPA surface inh	TDP1 cell CPT
CSc1nc2ccccc2cc1/C=C(\C#N)c1cccc(C)c1	5.17µM	n	u	u	n	u
O=C(c1ccc(Br)o1)N1CCN(c2ccc3nnc(-c4ccccc4)n3n2)CC1	n	n	15µM	n	n	16µM
COc1ccc(Cn2cc3c(-c4ccc(F)cc4)nnc-3c3cc(OC)c(OC)cc32)cc1	u	n	4.11µM	u	n	4.11µM
COc1cc(/C=C\c2ccc(OC)cc2OC)cc(OC)c1	x	x	u	x	x	7.5µM
COc1ccc(CNc2ccnc(-c3ccccc3OC)n2)c(OC)c1	x	x	23.1µM	x	x	13µM
Cc1ccc(N2C(=O)CS(=O)(=O)C23C(=O)N(Cc2ccccc2F)c2ccccc23)cc1Cl (configuration not stated)	x	x	u	x	x	14.6µM
CCc1ccc(NC(=O)Cn2c(=O)n(CCC(=O)N3CCc4ccccc4C3)c(=O)c3ccccc32)cc1	x	x	n	x	x	n
CN(Cc1ccccc1F)C(=O)CN1CCN(S(=O)(=O)c2ccc3c(c2)OCCCO3)CC1	n	n	u	n	n	u
O=C(N/C(=C\c1cccc([N+](=O)[O-])c1)C(=O)N(CCO)CCO)c1ccco1	n	-51.3	n	n	n	n
O=C(C1CCCN(S(=O)(=O)c2ccc(Cl)cc2)C1)N(Cc1cccs1)C1CC1 (configuration not stated)	n	u	18µM	n	n	u
COc1ccc([C@H]2CC(=O)C=C(c3cccc4c3Oc3ccccc3S4)C2)cc1OC	n	n	13µM	n	n	16.4µM
CC(=O)Oc1ccc(Cn2c(C)c(C(=O)NCc3ccccc3C(F)(F)F)sc2=O)cc1	n	n	u	u	x	u
CNc1nc(-c2ccc3c(c2)CCN3C(=O)c2ccccc2F)c(C)s1	n	x	u	n	n	u
CCCCS(=O)CC(O)CSc1nc(-c2ccc(OC)cc2)cc(-c2ccccc2)c1C#N (configuration not stated)	x	x	n	x	x	u
O=C(CCn1c(=O)c2cccn2c2cccnc21)NCc1ccccc1Br	x	x	n	x	x	n
C=CCC1NS(=O)(=O)O[C@H](CCCC)[C@@H]1O (some centres not stated)	n	n	n	n	n	n
COCCN(C(=O)COC(=O)C1CCCCC1)c1c(N)n(Cc2ccccc2)c(=O)[nH]c1=O	n	n	n	n	x	n
O=C1N(Cc2cccc(Cl)c2)C[C@@H]2C[C@@H](c3cccn3-c3cccnc3)N3CCC[C@@]123	n	-56	21µM	n	n	u
OCCNCc1ccc(OCc2ccc(Cl)cc2Cl)cc1	21µM	-98	18µM	u	n	18µM
CCN(CC)CCOC(=O)/C=C/c1ccccc1	n	n	n	n	n	n
CCn1c(=O)n(CC)c2cc(N3CCCC3)c(NC(=O)c3ccc(C)c([N+](=O)[O-])c3)cc21	n	n	7.3µM	n	n	6.5µM
